Only some compounds are listed: those with a hit (about 2.6% of all), similar ones and a draw of the others.
IDE cell inh: inhibitors of human insulin-degrading enzyme in cells. P14735. HEK cells, FAbetaB cleavage, fluorescence polarization. inhibition, % at 5.59 µM. hit rate 0.41% among 320,000;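 active = percent inhibition above the average of all tested compounds plus 3 SD, set per screening campaign, cut at about 16% in these data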;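 note: IDE supplied by intact live HEK cells; FP after avidin binding of uncleaved biotin substrate so inhibition keeps polarization high; 0% = DMSO wells and 100% = 60 µM reference IDE inhibitor Ii1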
CRFBP-R2 agonist: CRF-BP/CRF-R2 complex agonism; HEK293 CRF-R2/CRF-BP, calcium dye fluorescence (FLIPR); percent of saturating CRF peptide response; activation, % at 13.2 µM; hit rate 0.46% among 350,000;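 active = activation of at least 50%, plus an integration ratio under a set limit after plate pattern correction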;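 note: plate controls were neutral control wells without compound for no effect and CRF at EC100 for full effect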
CRFBP-R2 block: CRF-BP/CRF-R2 complex antagonism; AID 588475; hit rate 0.59% among 350,000; inhibition, % at 11.8 µM; HEK293 CRF-R2/CRF-BP, CRF-induced calcium fluorescence;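 active = inhibition of the ligand-induced calcium signal above about 50% at the single tested concentration, limit read from the data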
TPT1 inhibitor: blocks Candida albicans tRNA 2'-phosphotransferase; recombinant caTPT1, FP RNA substrate dephosphorylation; inhibition, % at 5 µM; hit rate 0.81% among 300,000; AID 1962;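 active = inhibition above the mean of all tested compounds plus 3 SD, set per screening campaign, cut at about 24% in these data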;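 note: plate controls were DMSO alone for no effect and ferristatin control at 100 nM for full effect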
Myeloid diff 2: myeloid differentiation induction; calls only at 10 µM; ER-HoxA9 myeloid progenitors, lysozyme-GFP differentiation, flow cytometry; hit rate 1% among 360,000;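 active = normalized GFP-positive differentiation at or above the plate's own cutoff, the solvent-only control mean plus 3 SD; inconclusive = no clear call, values can overlap the other calls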;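 note: cells exposed to compound for four days before flow analysis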
IDE cell activ: boosts human insulin-degrading enzyme activity in HEK cells | activation, % at 5.96 µM | hit rate 0.073% among 340,000 | FAbeta-B cleavage, fluorescence polarization; 0% vehicle, 100% cell-free pure enzyme wells | AID 493087 | P14735;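 active = activation above the mean of all tested compounds plus 3 SD, set per screening campaign, cut at about 17% in these data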
TPT1 inh confirm: confirmation of Candida albicans TPT1 inhibitors | shares compounds with TPT1 inhibitor | recombinant caTPT1, fluorescence polarization, RNase T1 coupled | inhibition, % at 5 µM | hit rate 74% among 2,400 | AID 2149;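 active = inhibition above the primary screen limit, the mean inhibition of all tested compounds plus 3 SD, cut at about 25% in these data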
RNase T1 inh: RNase T1 inhibition in TPT1 counter-screen | shares compounds with TPT1 inhibitor | RNase T1 cleavage, fluorescence polarization, 1536-well | inhibition, % at 5 µM | hit rate 83% among 2,400 | AID 2153;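 active = inhibition above the solvent-only control well mean plus 3 SD, limit set per screening run, cut at about 23% in these data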;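 note: plate controls were DMSO wells with enzyme for no effect and wells without RNase T1 for full effect; inhibitors block cleavage so intact labeled substrate keeps polarization high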
Target sequence (P00651 whole entry, looked up): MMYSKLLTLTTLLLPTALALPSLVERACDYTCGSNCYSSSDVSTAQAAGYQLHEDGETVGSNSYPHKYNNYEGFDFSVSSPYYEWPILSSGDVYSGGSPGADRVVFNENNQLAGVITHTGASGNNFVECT
IDE cell inh cf: confirmation of human insulin-degrading enzyme inhibitors in cells. shares compounds with IDE cell inh. HEK cells, FAbetaB cleavage, fluorescence polarization. inhibition, % at 5.59 µM. hit rate 51% among 1,200. AID 435028;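 active = mean inhibition across triplicate wells above the cutoff set by the earlier primary insulin-degrading enzyme screen, cut at about 16% in these data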;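 note: 0% = DMSO wells and 100% = 60 µM reference IDE inhibitor Ii1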
HEK293 tox: HEK cell cytotoxicity, counter-screen for IDE inhibitors; HEK293 cytotoxicity, ATP luminescence; hit rate 28% among 1,200; inhibition, % at 5.59 µM; shares compounds with IDE cell inh; in the data active = inhibition above about 22%;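 note: 0% = vehicle wells and 100% = reference cytotoxic drug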
IDE FP artifact: counter-screen for IDE inhibitors: fluorescent artifacts; shares compounds with IDE cell inh; FP counterscreen for fluorescent artifacts, IDE probe project; IC50, µM; 30 tested, under 10 active; AID 588718; call rule not given here
Active calls of the source: *; i = inactive; ? = inconclusive; / = no result given; + = active, no number.

SMILES	IDE cell inh	CRFBP-R2 agonist	CRFBP-R2 block	TPT1 inhibitor	Myeloid diff 2	IDE cell activ	TPT1 inh confirm	RNase T1 inh	IDE cell inh cf	HEK293 tox	others
O=C1c2oc3ccc(Cl)cc3c(=O)c2C(c2ccccn2)N1CCCN1CCOCC1 (stereo not given)	-1	0	27	-3	/	/	/	/	/	/
CC(C)CSC1=NSC2=NC(=O)/C(=C\c3coc4ccccc4c3=O)C(=N)N12	63*	314*	-333	43*	i	-128	10	26*	106*	8
CN(C)c1ccc(/C=C(/C(=O)c2ccc(Cl)cc2Cl)n2cncn2)cc1	141*	71*	-122	121*	i	-146	132*	131*	162*	28*
CN(C)c1ccc(C2C=C(c3ccc(Cl)cc3OC(F)F)Nc3ncnn32)cc1 (stereo not given)	21*	59*	-63	49*	/	-22	43*	56*	28*	61*
Cc1cc(C(=O)Cn2cnc3ccc(Cl)cc3c2=O)c(C)n1C1CC1	/	0	-11	/	i	6	/	/	/	/
CN(C)c1ccc(/C=C(\C#N)C(=O)Nc2nc3c(s2)CCN(Cc2ccccc2)C3)cc1	38*	345*	-459	+	+	-28	132*	146*	58*	11
CC1=CC(C)(C)Nc2ccc(OC(=O)CN3C(=O)c4ccccc4C3=O)cc21	19*	0	-2	5	?	-3	/	/	41*	123*
O=C(NC(=S)Nc1cc(Cl)ccc1Cl)c1ccco1	/	0	-15	/	i	/	/	/	/	/
CCNC(=O)CSC1=N/C(=C\c2ccc(O)c(OCC)c2)C(=O)N1c1ccc(OC(F)F)cc1	70*	5	3	90*	i	-56	102*	97*	148*	9
Cn1cc(/C=C/c2cc[n+](C)cc2)c2cc(Cl)ccc21	38*	20	-14	60*	?	-12	68*	70*	62*	81*
CC(=O)c1c(C)[nH]c(C(=O)N(C)C(c2ccccc2)c2ccccc2)c1C	-1	-2	-20	-4	i	4	/	/	/	/
Nc1c(C(=O)Nc2nc3ccccc3s2)sc2nc(-c3cccs3)ccc12	29*	22	-92	30*	+	-22	27*	38*	37*	81*
O=C(N/N=C/c1ccccc1)c1cccc2ccccc12	7	0	-15	-1	i	3	/	/	/	/
COc1ccccc1N1CCN(S(=O)(=O)CCNC(=O)C23CC4CC(CC(C4)C2)C3)CC1	20*	0	-1	1	i	-20	/	/	9	32*
COc1ccc(Cn2cc(CN3CC(N4CCN(Cc5ccccc5F)CC4)CS3(=O)=O)nn2)cc1 (stereo not given)	/	/	/	/	i	/	/	/	/	/
CC(NC(=O)CN1c2cccc3cccc(c23)S1(=O)=O)c1ccccc1 (stereo not given)	/	2	-5	/	i	/	/	/	/	/
COc1ccc(C(=O)/C=C/c2cc(OC)c(O)c(OC)c2)c(F)c1	52*	33	-48	6	i	-58	/	/	87*	43*
COc1ccc(OC)c(CCNC(=O)Cn2sc3nc(C)cc(C)c3c2=O)c1	20*	/	/	3	/	/	/	/	7	125*
CC(=Nc1ccccc1)C1=C(O)COC1=O	-3	-1	-4	1	i	4	/	/	/	/
COc1ccc(/C=C/C(=O)c2c(O)cc(C)oc2=O)c(OC)c1	20*	2	-19	134*	i	-9	54*	75*	2	19
Cc1cc(/C=C2\C(=N)N3N=C(c4ccco4)SC3=NC2=O)c(C)n1Cc1ccccc1	-1	45	-31	13	i	7	/	/	/	/
CC(NC(=O)CSc1nc(=O)cc(N)n1-c1ccccc1)c1ccccc1 (stereo not given)	9	-3	26	0	i	6	/	/	/	/
Cc1ncoc1C(=O)N1CCCC(C(=O)c2ccc(-c3ccccc3)cc2)C1 (stereo not given)	4	0	0	0	i	-3	/	/	/	/
CC(=O)O[C@@H]1C[C@H]2C(C)(C)C(=O)C=C[C@]2(C)[C@H]2CC[C@@]3(C)[C@H](c4ccoc4)OC(=O)[C@H]4O[C@]43[C@@]21C	18*	41	-9	0	i	-41	/	/	7	58*
CCOc1cc(/C=C2\SC(=S)N(NC(=O)c3cccnc3)C2=O)ccc1O	41*	28	3	50*	i	/	39*	54*	148*	8
SMILES	IDE cell inh	CRFBP-R2 agonist	CRFBP-R2 block	TPT1 inhibitor	Myeloid diff 2	IDE cell activ	TPT1 inh confirm	RNase T1 inh	IDE cell inh cf	HEK293 tox	others
O=[N+]([O-])c1ccc(/C=C/C2=NN(c3ccccc3)C(c3ccco3)C2)cc1 (stereo not given)	36*	182*	-174	70*	+	-100	64*	66*	53*	19
Cc1cccc(COC(=O)C(Cc2ccccc2)NC(N)=O)c1 (stereo not given)	1	0	1	1	i	2	/	/	/	/
Oc1c(Cl)cc(Cl)cc1/C=C/c1ccc2cccc(O)c2n1	33*	87*	-102	56*	i	-54	51*	59*	54*	15
CCC(C)NC(=O)CC(NS(=O)(=O)c1ccc(NC(C)=O)cc1)C(C)C (stereo not given)	-2	0	-13	1	i	4	/	/	/	/
CC(=O)Nc1ccc(S(=O)(=O)NCC2CC3CCC2C3)cc1 (stereo not given)	/	-2	1	/	i	3	/	/	/	/
COc1ccc(N=Cc2oc3ccc4ccccc4c3c2O)cc1	18*	29	-62	114*	i	-27	71*	75*	29*	5
Cc1ccc(C)c(N2C(=N)S/C(=C\c3ccc(-c4ccccc4C(=O)O)o3)C2=O)c1	32*	11	-28	59*	i	-13	41*	53*	17*	4	IDE FP artifact=>55
CC(=O)N1CCCc2cc(S(=O)(=O)N3CCC(C)CC3)ccc21	6	0	13	-3	i	0	/	/	/	/
CNC(=O)Cn1nc(-c2ccc(Cl)cc2)c2ccccc2c1=O	3	2	-29	-5	i	6	/	/	/	/
Cc1cccc(C)c1N1CCN(c2cc(Cl)nc(N)n2)CC1	18*	1	17	-2	i	-8	/	/	4	14

Bioassay records (PubChem)
